Source: PubChem BioAssay (NCATS)
Values without a mark were called inactive. Inconclusive results are not listed. A call without a number means that no potency is given here. Active and inactive are the calls of the source. Unless noted, calls come from the whole dose curve; as a rule, active = well fitted curve in the direction sought with a large enough effect; inconclusive = small, poorly fitted or top-dose-only effect, or another doubt; inactive = no such curve, though single readings can be large; an effect the other way counts as inactive or inconclusive.

Tests used:
[1] = AP1 Signaling Pathway (AID 357; active = well fitted curve in either direction with a large enough effect, not every such curve was filed as active;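 note: ME-180 reporter cells stimulated with EGF at its EC50 level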); conditions: ME-180 AP-1-bla reporter, EGF-induced, beta-lactamase ratio, 5 h; at 17.2 µM (top of the series) unless noted
In short: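 A ratiometric CCF4 readout (405 nm excitation; 460 and 530 nm emission) quantified AP-1-driven beta-lactamase in ME-180 cells after 5 h with compound and EC50 EGF; AC50 values were derived for activators and inhibitors.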

[2] = target: Glucocorticoid receptor (Homo sapiens) (UniProt P04150); assay: GR-GFP Redistribution (AID 450;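 active = compounds whose dose series gives a full or clear partial fitted curve of increased nuclear translocation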; note: potency is the fitted concentration of half-maximal effect)
Chain of Glucocorticoid receptor (Homo sapiens) (P04150 whole entry, looked up, the tested form may be a part): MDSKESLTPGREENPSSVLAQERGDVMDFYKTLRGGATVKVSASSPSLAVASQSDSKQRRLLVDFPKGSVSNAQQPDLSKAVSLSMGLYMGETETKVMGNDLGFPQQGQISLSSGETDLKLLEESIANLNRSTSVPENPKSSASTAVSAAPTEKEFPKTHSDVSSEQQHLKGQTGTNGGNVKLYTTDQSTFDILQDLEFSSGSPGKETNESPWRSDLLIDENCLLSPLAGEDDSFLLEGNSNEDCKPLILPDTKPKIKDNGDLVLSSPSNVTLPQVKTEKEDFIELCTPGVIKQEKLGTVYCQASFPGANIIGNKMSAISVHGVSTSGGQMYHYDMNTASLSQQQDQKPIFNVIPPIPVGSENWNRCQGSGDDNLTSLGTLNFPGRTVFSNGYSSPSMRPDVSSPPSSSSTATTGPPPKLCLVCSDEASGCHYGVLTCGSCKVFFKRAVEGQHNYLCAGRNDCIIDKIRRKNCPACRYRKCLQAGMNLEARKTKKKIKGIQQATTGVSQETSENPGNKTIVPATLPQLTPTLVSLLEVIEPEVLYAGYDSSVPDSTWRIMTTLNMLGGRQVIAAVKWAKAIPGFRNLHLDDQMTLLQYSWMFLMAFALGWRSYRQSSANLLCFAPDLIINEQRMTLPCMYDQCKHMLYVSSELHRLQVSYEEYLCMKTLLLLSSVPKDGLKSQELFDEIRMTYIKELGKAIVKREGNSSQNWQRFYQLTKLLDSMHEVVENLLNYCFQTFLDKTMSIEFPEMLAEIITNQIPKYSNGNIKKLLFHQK

[3] = qHTS Assay for Identification of Small Molecule Agonists for Hypoxia Response Element Signaling Pathway (AID 914; active = well fitted activation curve with a large enough effect in the signal ratio, with a control signal flat, not every such curve was filed as active; the % refers to the signal ratio; note: potency is the fitted concentration of half-maximal effect); conditions: ME-180 HRE-bla reporter, beta-lactamase ratio, CoCl2, 17 h; activation: hits give high values
In short: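 Compounds in a titration series were added to ME-180 reporter cells alongside an EC50 level of CoCl2. After 17 hours, beta-lactamase activity was read as the 460nm/530nm emission ratio of CCF4, giving AC50 values.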

[4] = target: Cytochrome P450 1A2 (Homo sapiens) (UniProt P05177); assay: p450-cyp1a2 (AID 410; calls by dose curve; note: potency is the fitted concentration of half-maximal effect)
Chain of Cytochrome P450 1A2 (Homo sapiens) (P05177 whole entry, looked up): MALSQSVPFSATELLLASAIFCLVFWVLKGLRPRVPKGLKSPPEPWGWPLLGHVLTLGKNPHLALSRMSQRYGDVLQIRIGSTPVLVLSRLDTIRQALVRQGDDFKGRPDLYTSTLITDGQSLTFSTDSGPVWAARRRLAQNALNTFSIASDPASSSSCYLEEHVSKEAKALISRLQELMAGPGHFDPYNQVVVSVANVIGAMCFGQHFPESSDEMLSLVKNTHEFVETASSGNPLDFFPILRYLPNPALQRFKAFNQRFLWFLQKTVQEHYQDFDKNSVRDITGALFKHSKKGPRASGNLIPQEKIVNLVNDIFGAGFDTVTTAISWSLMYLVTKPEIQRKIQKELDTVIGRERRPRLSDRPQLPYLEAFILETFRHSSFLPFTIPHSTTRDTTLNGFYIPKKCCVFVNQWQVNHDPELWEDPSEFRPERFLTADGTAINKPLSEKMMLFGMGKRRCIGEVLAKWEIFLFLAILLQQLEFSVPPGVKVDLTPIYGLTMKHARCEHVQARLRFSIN
In short: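 Luminescent demethylation readout: Luciferin-ME (100uM, equal to Km) turned over by 20nM CYP1A2 for 60 min at room temperature after NADPH regeneration addition, following 10 min compound preincubation. Normalization used 57 uM furafylline as full inhibition.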

[5] = Stat Signaling Pathway (AID 446; active = well fitted curve in either direction with a large enough effect, not every such curve was filed as active;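 note: ME-180 cervical cancer cells given 40 pM IL-6 alongside compound; SIE-controlled beta-lactamase reporter measured as 460/530 nm FRET emission ratio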); conditions: ME-180 (cervical carcinoma) SIE beta-lactamase reporter, IL-6 stimulated, 5 h; at 17.2 µM (top of the series) unless noted
In short: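 FRET read-out (405 nm excitation, 460/530 nm emission) of a beta-lactamase reporter under a STAT-inducible element in ME-180 cervical carcinoma cells. Cells with compound receive 40 pM IL-6 for 5 h. Values are normalised to AC90 stimulation and AC90 JAK-inhibitor controls.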

[6] = target: Glucocorticoid receptor (Homo sapiens) (UniProt P04150); assay: GR-EFC Redistribution (AID 451; calls by dose curve; note: potency is the fitted concentration of half-maximal effect); conditions: CHO-K1 GR-EFC translocation, beta-gal luminescence, 2 h
In short: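 Translocation of GR-ED fusion to nuclear EA restores b-gal, read by luminescence after 1 h room-temperature detection. Engineered CHO-K1 biosensor cells, 1,000/well, exposed 2 h at 37 C to titrations up to 46 uM final.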

[7] = target: Mitogen-activated protein kinase 10 (Mus musculus) (UniProt Q61831); assay: JNK3 AlphaScreen Assay (AID 530; active = well fitted curve in either direction with a large enough effect, not every such curve was filed as active;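 note: kinase came from lysate of stimulated human HepG2 cells; signal reports phosphorylation of biotinylated GST-cJun 1-79 at Ser73 with 10 µM ATP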)
In short: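 qHTS titrations with 15 min compound pre-incubation before adding ATP (10 uM final). Read-out: AlphaScreen of Ser73-phosphorylated biotin-GST-cJun using HepG2 lysate JNK3 activated by IL-1β and TNFα.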

[8] = target: 3',5'-cyclic-AMP phosphodiesterase 4B (Homo sapiens) (UniProt Q07343); assay: qHTS Assay for Inhibitors of PDE-IV (AID 607; active = well fitted activation curve with a large enough effect in the main read-out, with a control signal flat, not every such curve was filed as active)
Chain of 3',5'-cyclic-AMP phosphodiesterase 4B (Homo sapiens) (Q07343 whole entry, looked up): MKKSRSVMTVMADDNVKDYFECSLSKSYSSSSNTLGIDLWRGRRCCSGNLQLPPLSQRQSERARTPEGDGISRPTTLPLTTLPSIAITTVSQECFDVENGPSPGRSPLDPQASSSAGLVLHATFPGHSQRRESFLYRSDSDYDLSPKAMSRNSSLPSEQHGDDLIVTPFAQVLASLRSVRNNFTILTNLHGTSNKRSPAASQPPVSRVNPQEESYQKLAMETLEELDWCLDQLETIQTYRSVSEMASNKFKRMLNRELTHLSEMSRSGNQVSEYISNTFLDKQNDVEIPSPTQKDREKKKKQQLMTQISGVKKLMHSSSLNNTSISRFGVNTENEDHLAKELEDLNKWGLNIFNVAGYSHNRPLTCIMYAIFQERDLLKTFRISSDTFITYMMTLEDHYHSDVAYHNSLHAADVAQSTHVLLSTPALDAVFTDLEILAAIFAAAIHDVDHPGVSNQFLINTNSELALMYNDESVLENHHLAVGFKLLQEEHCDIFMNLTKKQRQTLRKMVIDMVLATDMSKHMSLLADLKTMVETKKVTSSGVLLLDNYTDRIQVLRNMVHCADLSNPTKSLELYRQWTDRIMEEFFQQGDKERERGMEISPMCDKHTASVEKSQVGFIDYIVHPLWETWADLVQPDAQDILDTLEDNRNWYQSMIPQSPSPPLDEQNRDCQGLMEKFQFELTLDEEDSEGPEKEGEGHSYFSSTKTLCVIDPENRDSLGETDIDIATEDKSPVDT
In short: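 Cell-based read-out of cAMP via a modified cyclic nucleotide-gated channel and membrane potential dye (535/590 nm) in HEK293 cells expressing PDE4 endogenously. Compounds tested up to 22.9 uM final; 100 uM RO 20-1724 reference.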

[9] = target: Guanine nucleotide-binding protein G(i) subunit alpha-1 (Homo sapiens) (UniProt P63096); assay: qHTS Assay for Inhibitors of RGS12 GoLoco Motif Activity (Green Fluorophore) (AID 879);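 note: negative values mean loss of peptide binding seen as reduced polarization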
Chain of Guanine nucleotide-binding protein G(i) subunit alpha-1 (Homo sapiens) (P63096 whole entry, looked up): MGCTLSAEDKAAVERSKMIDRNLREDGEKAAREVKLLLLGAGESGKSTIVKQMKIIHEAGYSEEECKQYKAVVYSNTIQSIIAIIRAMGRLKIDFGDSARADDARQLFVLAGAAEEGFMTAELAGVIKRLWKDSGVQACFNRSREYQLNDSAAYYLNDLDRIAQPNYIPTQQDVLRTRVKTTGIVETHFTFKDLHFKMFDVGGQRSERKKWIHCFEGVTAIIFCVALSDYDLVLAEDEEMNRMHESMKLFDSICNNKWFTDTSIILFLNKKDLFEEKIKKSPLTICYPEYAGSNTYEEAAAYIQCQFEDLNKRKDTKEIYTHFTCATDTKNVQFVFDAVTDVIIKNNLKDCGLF
In short: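 A drop in FITC polarization marked displacement of the FITC-tagged RGS12 GoLoco peptide (10 nM) from Gαi1 (50 nM). Compounds were incubated 10 min at room temperature in Tris pH 7.5 buffer containing 150 mM NaCl, 0.1 mM GDP and 0.05% NP40; unlabeled peptide titration served as control.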

[10] = target: Cytochrome P450 2C9 (Homo sapiens) (UniProt P11712); assay: qHTS Assay for Inhibitors and Substrates of Cytochrome P450 2C9 (AID 883); note: potency is the fitted concentration of half-maximal effect; nearly all actives have a fitted effect of over 60% in size
In short: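 Luminescent read-out of deoxyluciferin hydroxylation, normalized to 57uM sulphaphenazole (AC100). Reaction: 10nM enzyme, 100uM Luciferin-H (equal to KM), 25mM KPO4, 10 min compound preincubation, then 60 min with NADPH regeneration, both at 37C.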

[11] = target: Cytochrome P450 3A4 (Homo sapiens) (UniProt P08684); assay: qHTS Assay for Inhibitors and Substrates of Cytochrome P450 3A4 (AID 884); note: potency is the fitted concentration of half-maximal effect; nearly all actives have a fitted effect of over 50% in size
Chain of Cytochrome P450 3A4 (Homo sapiens) (P08684 whole entry, looked up): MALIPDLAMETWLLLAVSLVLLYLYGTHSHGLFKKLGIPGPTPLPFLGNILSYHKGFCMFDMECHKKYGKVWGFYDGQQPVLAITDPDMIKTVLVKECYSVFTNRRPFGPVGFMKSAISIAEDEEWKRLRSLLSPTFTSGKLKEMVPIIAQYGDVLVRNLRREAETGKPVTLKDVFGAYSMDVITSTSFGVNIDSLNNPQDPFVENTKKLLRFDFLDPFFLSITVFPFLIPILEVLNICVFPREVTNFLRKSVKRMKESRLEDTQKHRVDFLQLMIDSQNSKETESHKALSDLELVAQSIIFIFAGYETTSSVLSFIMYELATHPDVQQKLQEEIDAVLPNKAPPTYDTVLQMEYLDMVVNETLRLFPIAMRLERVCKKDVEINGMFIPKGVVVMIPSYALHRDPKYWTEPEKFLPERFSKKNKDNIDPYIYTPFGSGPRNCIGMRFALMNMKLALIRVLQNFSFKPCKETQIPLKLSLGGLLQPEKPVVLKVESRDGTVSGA
In short: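 Luminescent readout of luciferin produced by CYP3A4 (20 nM) dealkylation of Luciferin-PPXE, 25 uM (its KM). NADPH-driven reaction ran 60 min at RT after 10 min compound preincubation; data scaled to 57 uM ketoconazole as 100% inhibition.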

[12] = target: Cytochrome P450 3A4 (Homo sapiens) (UniProt P08684); assay: qHTS Assay for Activators of Cytochrome P450 3A4 (AID 885); note: nearly all actives have a fitted effect of over 65% in size
In short: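 Luminescent readout of luciferin formed from 25 uM Luciferin-PPXE (KM level) by 20 nM CYP3A4 in 200 mM KPO4, with 60 min NADPH-driven reaction at room temperature after 10 min compound exposure. Ketoconazole (57 uM) defined 100% inhibition.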

[13] = qHTS Assay for Identification of Small Molecule Antagonists for NFkB Signaling Pathway (AID 895; active = well fitted inhibition curve with a large enough effect in the signal ratio, with a control signal flat, not every such curve was filed as active; the % refers to the signal ratio; note: potency is the fitted concentration of half-maximal effect)
In short: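 Beta-lactamase reporter read-out (460 and 530 nm emission ratio, 405 nm excitation, 2 hrs substrate loading RT) after 5 hr stimulation with 10 pM TNF alpha in compound-treated NFkB-bla ME-180 cells in low-serum medium.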

[14] = target: Cytochrome P450 2C19 (Homo sapiens) (UniProt P33261); assay: qHTS Assay for Inhibitors and Substrates of Cytochrome P450 2C19 (AID 899); note: potency is the fitted concentration of half-maximal effect; nearly all actives have a fitted effect of over 60% in size
Chain of Cytochrome P450 2C19 (Homo sapiens) (P33261 whole entry, looked up): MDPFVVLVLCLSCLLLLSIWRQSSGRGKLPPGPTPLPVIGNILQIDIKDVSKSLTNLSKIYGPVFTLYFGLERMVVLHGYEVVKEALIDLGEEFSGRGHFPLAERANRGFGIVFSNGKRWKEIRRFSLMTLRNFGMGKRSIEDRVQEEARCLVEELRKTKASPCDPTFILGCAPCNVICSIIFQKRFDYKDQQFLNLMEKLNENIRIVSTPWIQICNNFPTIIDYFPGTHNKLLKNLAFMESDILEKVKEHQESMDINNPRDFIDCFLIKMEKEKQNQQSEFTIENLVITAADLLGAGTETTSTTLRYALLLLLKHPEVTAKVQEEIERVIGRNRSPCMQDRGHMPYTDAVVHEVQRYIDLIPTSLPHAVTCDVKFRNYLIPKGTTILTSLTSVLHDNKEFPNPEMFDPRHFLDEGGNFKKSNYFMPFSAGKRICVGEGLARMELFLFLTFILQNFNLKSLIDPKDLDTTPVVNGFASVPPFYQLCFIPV
In short: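 Luminescence readout of luciferin formed from 10uM Luciferin-H EGE (KM level) by 5 nM CYP2C19 in 50mM KPO4. 60 min NADPH-driven reaction at 37C after 10 min compound preincubation; data scaled to 57uM ketoconazole inhibition.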

[15] = qHTS Assay for Identification of Small Molecule Agonists for Thrombopoietin (TPO) Signaling Pathway (AID 917)
In short: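 Cell-based luciferase reporter screen. Mouse Ba/F3 line stably expressing human TPO receptor; IL-3 removed overnight before plating. Co-treatment with compound and EC50 TPO (26 pM), 24 hrs at 37 C, then luminescence.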

[16] = target: Pyruvate kinase (Leishmania mexicana) (UniProt Q27686); assay: qHTS Validation Assay for Inhibitors of Leishmania Mexicana Pyruvate Kinase (AID 945)
Chain of Pyruvate kinase (Leishmania mexicana) (Q27686 2-499 E452W): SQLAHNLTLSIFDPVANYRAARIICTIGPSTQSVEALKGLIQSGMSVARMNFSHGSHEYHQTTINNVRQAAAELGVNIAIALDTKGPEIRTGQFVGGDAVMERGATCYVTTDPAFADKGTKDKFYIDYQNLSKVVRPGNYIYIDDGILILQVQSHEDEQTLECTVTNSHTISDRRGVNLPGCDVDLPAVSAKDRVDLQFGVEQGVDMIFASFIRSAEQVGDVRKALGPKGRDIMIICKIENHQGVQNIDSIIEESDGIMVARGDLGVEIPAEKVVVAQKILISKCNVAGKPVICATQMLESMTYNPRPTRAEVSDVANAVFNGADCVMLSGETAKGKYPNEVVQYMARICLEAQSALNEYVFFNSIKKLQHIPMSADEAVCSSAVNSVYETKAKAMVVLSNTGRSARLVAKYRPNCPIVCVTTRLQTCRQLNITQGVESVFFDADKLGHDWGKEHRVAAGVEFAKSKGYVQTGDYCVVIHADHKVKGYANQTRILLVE
In short: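 Pyruvate kinase activity of E451W LmPYK (0.2 nM) was followed as ATP output after 1 h at room temperature with 0.5 mM PEP and 0.1 mM ADP, detected by PKLight luminescence.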

[17] = target: Pyruvate kinase PKM (Homo sapiens) (UniProt P14618); assay: qHTS Assay for Activators of Human Muscle Pyruvate Kinase (AID 954; active = well fitted curve in the direction sought with a large enough effect, not every such curve was filed as active)
Chain of Pyruvate kinase PKM (Homo sapiens) (P14618 whole entry, looked up): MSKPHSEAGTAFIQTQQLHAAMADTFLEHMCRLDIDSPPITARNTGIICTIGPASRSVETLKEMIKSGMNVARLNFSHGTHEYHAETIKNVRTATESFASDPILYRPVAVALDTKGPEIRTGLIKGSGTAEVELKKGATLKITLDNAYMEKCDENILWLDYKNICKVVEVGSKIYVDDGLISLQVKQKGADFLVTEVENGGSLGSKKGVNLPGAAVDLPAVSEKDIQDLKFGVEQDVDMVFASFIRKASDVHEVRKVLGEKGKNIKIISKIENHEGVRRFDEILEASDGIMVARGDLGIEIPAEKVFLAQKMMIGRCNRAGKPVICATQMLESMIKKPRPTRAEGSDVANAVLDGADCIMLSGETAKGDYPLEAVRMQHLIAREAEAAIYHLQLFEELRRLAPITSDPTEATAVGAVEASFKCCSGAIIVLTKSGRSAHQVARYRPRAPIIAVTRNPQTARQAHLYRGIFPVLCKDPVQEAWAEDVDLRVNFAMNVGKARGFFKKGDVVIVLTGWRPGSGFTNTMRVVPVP
In short: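 ATP production by PKM2 detected via luciferase luminescence after 1 h room-temperature reaction (0.1 nM enzyme, PEP at Km 0.5 mM, ADP 0.1 mM, pH 7.2 imidazole buffer). Inhibition scaled to no-enzyme control; activation referenced to 0.3 nM enzyme wells.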

[18] = target: Alpha-galactosidase A (Homo sapiens) (UniProt P06280); assay: Counterscreen for Glucocerebrosidase Inhibitors: qHTS Assay for Human alpha-Galactosidase at pH 4.5 (AID 992)
Chain of Alpha-galactosidase A (Homo sapiens) (P06280 whole entry, looked up): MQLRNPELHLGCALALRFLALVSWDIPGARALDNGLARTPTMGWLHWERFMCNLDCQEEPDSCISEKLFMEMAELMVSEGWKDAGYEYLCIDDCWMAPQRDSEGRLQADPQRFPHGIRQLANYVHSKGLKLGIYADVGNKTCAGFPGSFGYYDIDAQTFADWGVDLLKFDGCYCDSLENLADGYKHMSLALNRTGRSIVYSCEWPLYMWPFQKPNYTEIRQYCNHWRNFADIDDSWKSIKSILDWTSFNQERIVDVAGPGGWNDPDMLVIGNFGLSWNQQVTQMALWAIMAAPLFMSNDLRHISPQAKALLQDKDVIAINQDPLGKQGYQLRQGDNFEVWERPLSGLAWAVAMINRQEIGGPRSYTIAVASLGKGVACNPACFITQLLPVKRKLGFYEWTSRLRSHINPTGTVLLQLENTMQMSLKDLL
In short: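 Fluorogenic 1536-well qHTS at pH 4.5 (citrate, Tween-20): 2 nM enzyme, 80 uM 4-MU-alpha-galactoside, 20 min room temperature, NaOH/glycine stop. Titration 0.7 nM to 77 uM, data normalized to no-enzyme and full-activity controls, Hill-fitted AC50.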

[19] = target: alpha-glucosidase (Oryza sativa, rice) (UniProt Q653V4); assay: Counterscreen for Glucocerebrosidase Inhibitors: qHTS Assay for Rice alpha-Glucosidase at pH 5.0 (AID 997)
In short: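 Endpoint fluorogenic assay at pH 5.0: compounds (0.7 nM to 77 uM) titrated against 4 nM rice enzyme and 400 uM 4-MU-alpha-glucoside for 20 min at room temperature; NaOH/glycine stop, read ex 365/em 440 nm, Hill-fitted AC50.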

[20] = target: Muscarinic acetylcholine receptor M1 (Rattus norvegicus) (UniProt P08482); assay: qHTS Assay for Antagonists of Acetylcholine Muscarinic M1 Receptor: Kinetic Measurement of Intracellular Calcium Response (AID 943);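 note: Fluo-4 calcium signal as peak divided by basal fluorescence over 4 min; nearly all actives have a fitted effect of over 75% in size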
In short: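 Antagonism measured as reduction of carbachol-evoked (EC80, 100 nM final) calcium flux in rat M1-CHO cells after 10 min compound exposure. Fluo-4 signal read kinetically; ratio of maximal to basal fluorescence.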

[21] = NFAT Signaling Pathway (AID 444; active = well fitted curve in either direction with a large enough effect, not every such curve was filed as active;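 note: carbachol stimulus at about its EC50 of 1 µM final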); conditions: Jurkat NFAT-bla M1, carbachol, beta-lactamase ratio, 5 h; at 17.2 µM (top of the series) unless noted
In short: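 Read-out: CCF4 FRET ratio (460 nm/530 nm) after 1 h RT dye loading, used for %activity and AC50 from titration series. Cells: Jurkat NFAT-β-lactamase/M1 line, treated with compound plus 1 uM carbachol for 5 h, 37 °C.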

CC(C)(C)C1CCC2(CC1)C(C#N)=C(SCC(=O)Nc1ccccc1)NC(=O)C2C#N (stereo not drawn)
activity change, negative = inhibition [1]: -1.12% | Potency [2]: > 20.6 µM

CN1CCc2c(sc3c2c(=O)n(-c2ccccc2)c2nnc(SCc4ccccc4)n32)C1
activity change, negative = inhibition [1]: -13.6% | Potency [2]: > 20.6 µM

CCOC(=O)C1=C(CSc2nc3c(cc2C#N)CN(C)CC3)OC(N)=C(C#N)C1c1ccccc1 (stereo not drawn)
activity change, negative = inhibition [1]: -2.2% | Potency [2]: > 20.6 µM

COCCNC(=O)c1c(N)n(CCC2=CCCCC2)c2nc3ccccc3nc12
activity change, negative = inhibition [1]: 28.7% | Potency [2]: > 20.6 µM | Potency [3]: 10 µM (active)

C#CCN1C(C)=C(C(=O)OC)[C@@H](c2cccc([N+](=O)[O-])c2)C(C(=O)OCC)=C1C
Potency [4]: 12.6 µM (active) | activity, negative = inhibition [5]: -3.77% [at 38 µM] | Potency [2]: > 46 µM | Potency [6]: > 46 µM | Potency [7]: inactive | Potency [8]: inactive | outcome [9]: inactive | Potency [10]: 316 nM (active) | Potency [11]: 3.16 µM (active) | Potency [12]: inactive | Potency [13]: 3.55 µM (active) | Potency [14]: 5.01 µM (active) | Potency [15]: inactive | Potency [16]: inactive | outcome [17]: inactive | outcome [18]: inactive | outcome [19]: inactive

CCCCC[C@H](O)c1cccc(OCc2ccc3ccccc3n2)c1
Potency [4]: 0.794 µM (active) | activity, negative = inhibition [5]: -0.505% [at 38 µM] | Potency [2]: > 46 µM | Potency [7]: inactive | outcome [9]: inactive | Potency [12]: inactive | Potency [14]: 6.31 µM (active) | Potency [15]: inactive | Potency [20]: inactive | Potency [16]: inactive | outcome [17]: inactive | outcome [18]: inactive | outcome [19]: inactive

CC[C@]1(O)C[C@H]2CN(CCc3c([nH]c4ccccc34)[C@](C(=O)OC)(c3cc4c(cc3OC)N(C=O)[C@H]3[C@@](O)(C(=O)OC)[C@H](OC(C)=O)[C@@]5(CC)C=CCN6CC[C@]43[C@H]65)C2)C1
Potency [4]: inactive | activity change, negative = inhibition [21]: -8.89% [at 38 µM] | activity, negative = inhibition [5]: -14.3% [at 38 µM] | Potency [2]: > 46 µM | Potency [6]: > 46 µM | Potency [8]: inactive | outcome [9]: inactive | Potency [11]: 3.98 µM (active) | Potency [12]: inactive | Potency [13]: inactive | Potency [16]: inactive | outcome [17]: inactive | outcome [18]: inactive | outcome [19]: inactive
